Experimental data from the supplement of paper PMC11732987, “Enantioselective OTUD7B fragment discovery through chemoproteomics screening and high-throughput optimisation” (Communications Chemistry, 2025).

What was measured:
Experiment in all cases: log2 ratio of Biotin-Ahx-Ub-VS probe labelling (fragment/DMSO); higher = less target engagement (more negative = stronger competition), active = hit call of the paper (q ≤ 0.05, log2 ratio ≤ -1)
Conditions in all cases: compound concentration: 200 uM; treatment time: 3 h
USP16 = USP16 (UniProt Q9Y5T5)
How it was run: (§1)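 Using Biotin-Ahx-Ub-VS at 0.5 µM final for 1 h, DUBs were labelled in HEK293T lysate (495 µg per sample) that had first been treated in triplicate with fragment at 200 µM or vehicle for 3 h. NeutrAvidin enrichment, LysC and trypsin digestion and diaPASEF LC-MS/MS followed. Spectronaut label-free quantities were global-median-normalised. Values are average log2 fragment/vehicle ratios by unpaired t-test, using proteins with ≥2 unique peptides.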

USP19 = target: T1, USP19 (UniProt O94966)
T1 sequence (whole entry): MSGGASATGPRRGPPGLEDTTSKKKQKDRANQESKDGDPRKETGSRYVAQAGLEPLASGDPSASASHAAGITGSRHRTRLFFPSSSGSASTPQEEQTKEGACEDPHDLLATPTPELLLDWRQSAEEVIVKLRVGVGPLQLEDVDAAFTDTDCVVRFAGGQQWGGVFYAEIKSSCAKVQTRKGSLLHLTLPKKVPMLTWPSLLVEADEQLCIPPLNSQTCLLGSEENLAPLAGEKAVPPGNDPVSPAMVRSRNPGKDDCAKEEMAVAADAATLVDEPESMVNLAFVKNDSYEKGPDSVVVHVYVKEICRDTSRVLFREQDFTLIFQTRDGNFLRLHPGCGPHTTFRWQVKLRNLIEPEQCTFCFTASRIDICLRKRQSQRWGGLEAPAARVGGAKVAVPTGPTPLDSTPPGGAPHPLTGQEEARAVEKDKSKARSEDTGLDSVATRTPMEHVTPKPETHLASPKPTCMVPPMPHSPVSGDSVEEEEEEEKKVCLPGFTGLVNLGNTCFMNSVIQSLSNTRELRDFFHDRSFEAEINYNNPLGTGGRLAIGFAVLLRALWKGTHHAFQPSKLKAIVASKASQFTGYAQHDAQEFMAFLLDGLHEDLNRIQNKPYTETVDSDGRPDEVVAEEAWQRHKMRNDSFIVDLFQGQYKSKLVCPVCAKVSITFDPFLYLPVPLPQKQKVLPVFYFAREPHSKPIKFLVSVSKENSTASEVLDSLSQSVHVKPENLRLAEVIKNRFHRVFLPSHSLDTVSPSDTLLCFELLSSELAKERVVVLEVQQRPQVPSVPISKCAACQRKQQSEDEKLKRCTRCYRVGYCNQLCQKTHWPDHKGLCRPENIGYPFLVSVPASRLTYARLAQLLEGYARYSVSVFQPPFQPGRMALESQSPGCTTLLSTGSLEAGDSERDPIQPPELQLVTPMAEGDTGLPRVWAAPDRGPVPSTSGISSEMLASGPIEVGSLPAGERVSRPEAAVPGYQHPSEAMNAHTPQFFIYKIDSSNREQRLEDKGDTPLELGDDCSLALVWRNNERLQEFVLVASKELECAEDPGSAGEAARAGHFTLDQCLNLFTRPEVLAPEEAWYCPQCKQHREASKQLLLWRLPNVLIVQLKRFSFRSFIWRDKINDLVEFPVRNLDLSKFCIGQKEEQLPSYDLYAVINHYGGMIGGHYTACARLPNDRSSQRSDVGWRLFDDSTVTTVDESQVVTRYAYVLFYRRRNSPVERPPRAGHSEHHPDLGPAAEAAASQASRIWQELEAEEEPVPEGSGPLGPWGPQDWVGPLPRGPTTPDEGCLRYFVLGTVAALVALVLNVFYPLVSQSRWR
How it was run: as §1

USP24 = USP24 (UniProt Q9UPU5)
How it was run: as §1

USP25 = target: T2, USP25 (UniProt Q9UHP3)
T2 sequence (whole entry): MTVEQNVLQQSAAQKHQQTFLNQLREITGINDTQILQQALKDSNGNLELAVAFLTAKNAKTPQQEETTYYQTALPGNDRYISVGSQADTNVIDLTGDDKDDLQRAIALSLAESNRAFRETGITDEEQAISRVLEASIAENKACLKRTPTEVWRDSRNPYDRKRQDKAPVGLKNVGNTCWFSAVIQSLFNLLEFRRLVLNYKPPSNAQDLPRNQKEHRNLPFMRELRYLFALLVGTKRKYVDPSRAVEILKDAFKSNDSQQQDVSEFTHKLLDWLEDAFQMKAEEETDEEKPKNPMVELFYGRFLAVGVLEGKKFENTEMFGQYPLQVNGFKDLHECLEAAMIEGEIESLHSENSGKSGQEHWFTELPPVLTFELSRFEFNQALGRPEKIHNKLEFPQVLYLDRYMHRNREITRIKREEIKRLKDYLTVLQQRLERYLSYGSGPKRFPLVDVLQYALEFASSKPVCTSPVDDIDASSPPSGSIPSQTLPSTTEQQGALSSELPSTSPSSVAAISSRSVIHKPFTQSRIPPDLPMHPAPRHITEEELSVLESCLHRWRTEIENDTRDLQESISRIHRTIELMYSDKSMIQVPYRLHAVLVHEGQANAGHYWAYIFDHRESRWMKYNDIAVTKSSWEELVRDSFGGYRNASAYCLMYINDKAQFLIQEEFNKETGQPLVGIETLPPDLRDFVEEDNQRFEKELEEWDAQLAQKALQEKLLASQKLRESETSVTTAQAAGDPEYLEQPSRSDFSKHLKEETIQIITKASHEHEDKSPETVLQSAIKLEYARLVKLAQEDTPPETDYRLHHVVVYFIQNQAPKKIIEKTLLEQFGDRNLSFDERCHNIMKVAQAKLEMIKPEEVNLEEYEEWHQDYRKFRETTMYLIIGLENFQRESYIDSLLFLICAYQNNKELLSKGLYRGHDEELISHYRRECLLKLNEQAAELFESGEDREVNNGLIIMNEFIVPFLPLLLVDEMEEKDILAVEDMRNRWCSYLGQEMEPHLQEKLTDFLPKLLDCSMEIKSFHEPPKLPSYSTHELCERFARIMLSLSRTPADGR
How it was run: as §1

USP28 = target: T3, USP28 (UniProt Q96RU2)
T3 sequence (whole entry): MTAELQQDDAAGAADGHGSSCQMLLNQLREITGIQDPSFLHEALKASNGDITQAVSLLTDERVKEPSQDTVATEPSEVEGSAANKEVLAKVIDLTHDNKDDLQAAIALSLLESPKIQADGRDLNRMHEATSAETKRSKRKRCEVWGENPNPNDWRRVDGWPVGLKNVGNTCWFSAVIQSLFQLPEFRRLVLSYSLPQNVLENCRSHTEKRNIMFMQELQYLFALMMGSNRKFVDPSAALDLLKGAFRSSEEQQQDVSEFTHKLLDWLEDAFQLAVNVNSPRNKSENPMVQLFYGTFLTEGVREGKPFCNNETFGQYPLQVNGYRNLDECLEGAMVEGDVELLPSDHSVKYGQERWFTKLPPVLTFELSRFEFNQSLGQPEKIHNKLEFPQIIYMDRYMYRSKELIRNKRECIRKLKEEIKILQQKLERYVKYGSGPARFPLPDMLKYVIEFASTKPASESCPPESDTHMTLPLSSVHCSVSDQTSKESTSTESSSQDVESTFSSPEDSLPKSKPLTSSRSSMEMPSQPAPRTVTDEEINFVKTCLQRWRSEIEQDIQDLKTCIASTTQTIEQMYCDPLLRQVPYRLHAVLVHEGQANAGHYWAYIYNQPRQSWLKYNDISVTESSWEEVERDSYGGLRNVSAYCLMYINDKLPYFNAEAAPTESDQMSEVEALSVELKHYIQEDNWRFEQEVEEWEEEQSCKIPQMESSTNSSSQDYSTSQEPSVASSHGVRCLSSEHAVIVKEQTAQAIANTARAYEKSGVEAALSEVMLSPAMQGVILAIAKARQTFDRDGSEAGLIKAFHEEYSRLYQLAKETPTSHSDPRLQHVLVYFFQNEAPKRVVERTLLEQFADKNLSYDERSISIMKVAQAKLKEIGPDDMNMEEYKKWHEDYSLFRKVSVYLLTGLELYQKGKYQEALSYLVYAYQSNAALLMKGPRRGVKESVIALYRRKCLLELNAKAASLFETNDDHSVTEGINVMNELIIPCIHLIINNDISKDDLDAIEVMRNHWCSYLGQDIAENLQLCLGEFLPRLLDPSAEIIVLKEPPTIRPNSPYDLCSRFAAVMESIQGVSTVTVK
How it was run: as §1

Measured: log2 ratio of Biotin-Ahx-Ub-VS probe labelling

Chain of USP16 (Q9Y5T5 whole entry, looked up, the tested form may be a part): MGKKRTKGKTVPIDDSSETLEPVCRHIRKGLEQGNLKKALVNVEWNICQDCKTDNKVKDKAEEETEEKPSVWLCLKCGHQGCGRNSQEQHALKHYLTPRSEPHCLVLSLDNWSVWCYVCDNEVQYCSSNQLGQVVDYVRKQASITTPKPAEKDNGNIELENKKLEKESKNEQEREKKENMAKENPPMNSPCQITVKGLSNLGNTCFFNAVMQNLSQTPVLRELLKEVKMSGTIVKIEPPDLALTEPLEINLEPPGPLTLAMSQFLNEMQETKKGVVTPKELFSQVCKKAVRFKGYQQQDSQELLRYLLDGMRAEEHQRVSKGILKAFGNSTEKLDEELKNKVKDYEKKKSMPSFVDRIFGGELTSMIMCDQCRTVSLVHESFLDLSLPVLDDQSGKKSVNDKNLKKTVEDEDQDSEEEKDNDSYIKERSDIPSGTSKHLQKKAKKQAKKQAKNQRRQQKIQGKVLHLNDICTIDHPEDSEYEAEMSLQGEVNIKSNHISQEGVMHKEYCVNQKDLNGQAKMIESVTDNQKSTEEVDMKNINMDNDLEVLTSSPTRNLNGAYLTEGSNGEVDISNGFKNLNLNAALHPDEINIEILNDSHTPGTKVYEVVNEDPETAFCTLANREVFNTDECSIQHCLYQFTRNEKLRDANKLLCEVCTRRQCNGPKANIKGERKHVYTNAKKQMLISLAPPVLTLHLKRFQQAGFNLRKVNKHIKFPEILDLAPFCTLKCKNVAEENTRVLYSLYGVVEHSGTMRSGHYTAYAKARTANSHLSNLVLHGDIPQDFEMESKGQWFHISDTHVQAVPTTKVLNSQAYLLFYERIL
Chain of USP24 (Q9UPU5 whole entry): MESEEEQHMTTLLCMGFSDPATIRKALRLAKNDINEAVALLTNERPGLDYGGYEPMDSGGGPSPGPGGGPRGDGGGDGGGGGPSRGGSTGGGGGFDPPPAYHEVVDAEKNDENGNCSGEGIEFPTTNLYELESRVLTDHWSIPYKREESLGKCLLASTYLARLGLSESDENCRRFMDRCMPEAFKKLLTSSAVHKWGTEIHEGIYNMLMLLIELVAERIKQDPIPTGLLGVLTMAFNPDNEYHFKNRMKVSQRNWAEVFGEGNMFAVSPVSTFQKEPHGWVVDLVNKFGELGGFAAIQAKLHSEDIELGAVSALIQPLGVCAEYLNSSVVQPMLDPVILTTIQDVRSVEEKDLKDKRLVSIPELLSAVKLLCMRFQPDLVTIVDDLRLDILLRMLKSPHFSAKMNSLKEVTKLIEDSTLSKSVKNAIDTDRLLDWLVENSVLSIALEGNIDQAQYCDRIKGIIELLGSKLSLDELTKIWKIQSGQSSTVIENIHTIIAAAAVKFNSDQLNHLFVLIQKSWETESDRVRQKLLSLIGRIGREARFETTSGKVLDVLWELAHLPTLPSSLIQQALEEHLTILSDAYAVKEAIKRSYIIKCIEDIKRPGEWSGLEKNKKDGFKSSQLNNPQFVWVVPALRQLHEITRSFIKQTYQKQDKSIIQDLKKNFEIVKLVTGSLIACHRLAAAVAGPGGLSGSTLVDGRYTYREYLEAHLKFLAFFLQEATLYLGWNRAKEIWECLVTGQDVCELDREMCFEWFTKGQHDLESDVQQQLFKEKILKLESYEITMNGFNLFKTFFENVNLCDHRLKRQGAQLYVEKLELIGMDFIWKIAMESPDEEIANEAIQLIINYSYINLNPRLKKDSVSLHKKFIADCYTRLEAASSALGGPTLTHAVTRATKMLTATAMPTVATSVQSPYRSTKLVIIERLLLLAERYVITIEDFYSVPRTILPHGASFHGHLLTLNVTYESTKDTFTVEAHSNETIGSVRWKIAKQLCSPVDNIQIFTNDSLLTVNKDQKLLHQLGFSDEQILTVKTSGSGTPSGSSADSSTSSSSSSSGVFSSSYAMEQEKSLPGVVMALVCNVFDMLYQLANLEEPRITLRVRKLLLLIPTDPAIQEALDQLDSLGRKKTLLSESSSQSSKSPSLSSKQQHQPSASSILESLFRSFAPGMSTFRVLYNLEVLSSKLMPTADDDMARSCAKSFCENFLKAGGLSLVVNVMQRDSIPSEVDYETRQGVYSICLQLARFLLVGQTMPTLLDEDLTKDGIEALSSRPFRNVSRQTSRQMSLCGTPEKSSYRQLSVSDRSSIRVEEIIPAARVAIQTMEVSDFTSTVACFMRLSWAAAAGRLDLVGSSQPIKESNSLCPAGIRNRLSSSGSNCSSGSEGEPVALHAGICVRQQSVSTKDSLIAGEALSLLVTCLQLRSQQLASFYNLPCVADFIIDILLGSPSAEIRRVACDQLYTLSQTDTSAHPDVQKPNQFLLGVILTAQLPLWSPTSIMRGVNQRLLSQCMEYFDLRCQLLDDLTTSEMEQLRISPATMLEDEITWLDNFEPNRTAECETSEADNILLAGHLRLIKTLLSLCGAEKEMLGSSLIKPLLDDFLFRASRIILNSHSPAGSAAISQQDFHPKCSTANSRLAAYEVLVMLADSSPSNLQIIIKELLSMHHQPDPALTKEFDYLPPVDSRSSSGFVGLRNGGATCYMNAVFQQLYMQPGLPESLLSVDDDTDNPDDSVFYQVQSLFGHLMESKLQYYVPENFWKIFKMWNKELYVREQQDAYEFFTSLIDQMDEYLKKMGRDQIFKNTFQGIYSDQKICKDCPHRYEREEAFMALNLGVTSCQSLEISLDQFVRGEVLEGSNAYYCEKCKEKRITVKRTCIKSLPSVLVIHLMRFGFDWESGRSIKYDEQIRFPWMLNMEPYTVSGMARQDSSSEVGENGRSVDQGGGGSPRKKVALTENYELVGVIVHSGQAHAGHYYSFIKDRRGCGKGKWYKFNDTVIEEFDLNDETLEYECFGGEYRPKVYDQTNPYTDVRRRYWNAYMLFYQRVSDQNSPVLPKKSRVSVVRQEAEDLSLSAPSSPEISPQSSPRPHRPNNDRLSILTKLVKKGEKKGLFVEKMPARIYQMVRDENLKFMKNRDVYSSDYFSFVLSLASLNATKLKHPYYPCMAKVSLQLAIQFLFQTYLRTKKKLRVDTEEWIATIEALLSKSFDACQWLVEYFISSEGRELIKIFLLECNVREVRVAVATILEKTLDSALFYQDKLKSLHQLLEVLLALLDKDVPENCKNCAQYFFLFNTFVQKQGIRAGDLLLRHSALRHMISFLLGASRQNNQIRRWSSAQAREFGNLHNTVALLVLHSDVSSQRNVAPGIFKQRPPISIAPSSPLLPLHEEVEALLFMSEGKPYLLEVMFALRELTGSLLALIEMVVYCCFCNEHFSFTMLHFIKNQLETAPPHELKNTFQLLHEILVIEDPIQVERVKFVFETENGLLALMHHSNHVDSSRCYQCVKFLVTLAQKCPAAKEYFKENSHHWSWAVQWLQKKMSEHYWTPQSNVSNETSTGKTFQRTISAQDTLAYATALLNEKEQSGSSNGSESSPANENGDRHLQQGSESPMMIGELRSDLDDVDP

O=C(CCl)NCCC1=CCCCC1
inactive: USP16 -0.0314 | USP19 -0.00951 | USP24 -0.0898 | USP25 -0.223 | USP28 -0.444
